This is part of a sample that, as a whole, favours compounds with a hit. Of some 83,000 tested, about 20% had one in any assay.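 48-hour exposure, single concentration, 96-well plates; percent growth endpoint where 0 means no net growth. Active: below 10.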 Unmarked numbers belong to inactive results. Calls of active or inactive are those of the source.

Eight molecules from PubChem BioAssay (NCI) can be followed below.

Common to all, as to experiment: NCI-60 one-dose screen, 48 h (100 = growth as untreated, 0 = no growth, -100 = all killed)
Holding throughout (conditions): 10 µM unless noted

Assay [1] deals with HCT-15 colon.
Assay [2] concerns HT29 colon.
For assay [3], the system named is SNB-75 CNS.
For assay [4], the system named is SNB-19 CNS.
Assay [5] has as its system U251 CNS.
Assay [6] deals with PC-3 prostate.
Assay [7] has as its system SK-MEL-5 melanoma.
Assay [8] has as its system UACC-62 melanoma.
Assay [9] deals with LOX IMVI melanoma.
For assay [10], the system named is SK-MEL-28 melanoma.
In assay [11] the test system is SK-MEL-2 melanoma.
Assay [12] concerns EKVX NSCLC.
The test system of assay [13] is SN12C renal.
Assay [14] has as its system UO-31 renal.
The test system of assay [15] is TK-10 renal.
Assay [16] relates to ACHN renal.
The subject of assay [17] is CAKI-1 renal.
The subject of assay [18] is A498 renal.
The test system of assay [19] is CCRF-CEM leukemia.
The subject of assay [20] is MOLT-4 leukemia.

In the case of `O=S(=O)(NCCNc1nccc(-n2cnc3ccccc32)n1)c1ccc(C(F)(F)F)cc1`, the growth was 60.7% in [1]; 68% in assay [2]; 46.8% in assay [3]; 69.8% in [4]; 69.6% in [5]; 45.5% in [6]. The growth in assay [7] was 8.48% (active); in assay [8], 42.4%; in assay [9], 57.4%; in [10], 77.2%; in [11], 67.8%; in [12] it was 34.7%. Also, the growth is 72.5% in [13]; 39.9% in assay [14]; 63.4% in assay [15]; 60.8% in assay [16]; 43.1% in assay [17]; 56.6% in assay [18]. Moreover, the growth in [19] was 57.6%; in [20] it was 45.2%.

Regarding `CC1(C)[C@@H](O)CC[C@]2(C)[C@H]3CC[C@@H]4[C@H]5[C@H](C(=O)/C=C\c6ccccn6)CC[C@]5(O)CC[C@@]4(C)[C@]3(C)CC[C@@H]12`, the growth in [1] was 15%; in [2], 28%; in assay [3] it was 26.2%; in assay [4], 48.3%; in assay [5], 37.7%; in [6], 39.9%. Moreover, the growth in [7] was 54.1%; in assay [8] it was 41.7%; in assay [9], -21.8% (active); in [10], 51.4%; in [11], 77.8%; in assay [12], 42.5%. Besides, the growth in [13] is 50.5%; in [14], 50.8%; in assay [15], 77.5%; in assay [16] it was 32.6%; in assay [17] it was 33.9%; in assay [18] it was 22%. Also, the growth was -0.82% (active) in [19] and -8.46% (active) in assay [20].

As for `COc1ccc(C2CC(c3ccc(Nc4nc(NCCO)nc(N5CCOCC5)n4)cc3)=Nc3c(N)nc(N)nc3N2)cc1` (stereo not given), the growth in [1] was 100%; in assay [2], 102%; in [3], 86.4%; in assay [4] it was 102%; in [5], 95.5%; in assay [6] it was 105%. The growth was 96.2% in [7]; 104% in assay [8]; 103% in assay [9]; 108% in [10]; 107% in assay [11]; 107% in assay [12]. For the same molecule, the growth in assay [13] is 96.9%; in [14], 93.7%; in [15], 115%; in [16] it was 102%; in assay [17], 94.3%; in [18], 87.9%. The growth in [19] is 105%; in assay [20], 102%.

Turning to `Cc1ccc(CSc2nc(-c3ccc(Cl)cc3)c(C#N)c(N3CCNCC3)n2)cc1`, the growth in [1] was 76.2%; in assay [2], 58.4%; in [3] it was 68.5%; in [4], 84.7%; in assay [5] it was 65.4%; in assay [6], 63.5%. In addition, the growth in assay [7] is 74.2%; in assay [8] it was 105%; in assay [9], 52.1%; in [10], 102%; in assay [11], 115%; in assay [12], 82.2%. Further, the growth in assay [13] is 77.8%; in [14], 64.2%; in [15] it was 99.7%; in assay [16] it was 82.3%; in assay [17], 64.9%; in assay [18], 17.6%. The growth in [19] was 65.6%; in [20] it was 55.5%.

Regarding `CCO/C=N/C1=C(C#N)C(c2ccc(Cl)cc2)c2sc3c(CC)cccc3c2O1` (stereo not given), the growth in assay [1] is 23.3%; in [2] it was 10.7%; in assay [3], -5.34% (active); in assay [4], 24.1%; in assay [5] it was 20%; in assay [6] it was 16.5%. The growth in [7] is 20.5%; in assay [8], 15.8%; in [9] it was 29.9%; in assay [10], 61.2%; in assay [11] it was 38.8%; in assay [12], 47.8%. Besides, the growth is 36.3% in assay [13]; 39.5% in [14]; 60.6% in assay [15]; 40.9% in [16]; 40.6% in assay [17]; 2.43% (active) in assay [18]. In addition, the growth in [19] is 16.1%; in [20], 23.6%.

As to `COc1ccc2c(c1)c(-c1cc(N)n3nc(-c4cn(C)c5ccc(OC)cc45)cc3n1)cn2C`, the growth in assay [1] is 29.8%; in assay [2], 75.6%; in assay [3], 98.2%; in [4], 107%; in [5], -30.9% (active); in assay [6], 88.7%. The growth is 102% in assay [7]; 100% in assay [8]; 105% in [9]; 113% in assay [10]; 133% in [11]; 107% in [12]. The growth in assay [13] is 92.4%; in [14] it was 93.3%; in assay [15], 121%; in assay [16] it was 103%; in assay [17], 96.7%; in assay [18], 88.8%. The growth in [19] was -8.54% (active); in assay [20] it was 56.1%.

As for `CCCCCc1ccc(S(=O)(=O)Nc2cccc(-c3csc(NC(=O)CCCCCN4CCN(C)CC4)n3)c2)cc1`, the growth in assay [1] is -7.05% (active); in [2] it was 7.36% (active); in assay [3] it was 85.9%; in [4], 72.3%; in [5] it was 26.2%; in [6], 50.3%. The growth in [7] is -66.8% (active); in [8], 63.2%; in [9] it was -83.8% (active); in assay [10], -18.9% (active); in [11], 98.3%; in assay [12], 71%. For the same molecule, the growth is 79.8% in assay [13]; 75.9% in assay [14]; 107% in [15]; 86.4% in assay [16]; 79.5% in [17]; 78.7% in assay [18]. The figures for the growth in [19] and in assay [20] were 5.75% (active) and 3.35% (active), respectively.

Regarding `CNC(=O)c1cc(-c2ccc(NC(=S)Nc3cc(C(F)(F)F)cc(C(F)(F)F)c3)cc2)nc2cccnc12`, the growth in assay [1] is 107%; in assay [2], 108%; in assay [3], 49.1%; in assay [4], 104%; in assay [5], 103%; in [6], 80.6%. Also, the growth in assay [7] was 92.7%; in assay [8], 95.3%; in assay [9], 93.9%; in [10], 103%; in assay [11], 99.3%; in [12], 70%. The growth in assay [13] was 86.7%; in [14] it was 59.7%; in [15] it was 68.9%; in assay [16] it was 101%; in assay [17], 71.4%; in [18], 47.2%. Also, the growth is 94.5% in [19] and 88% in assay [20].
